# Laboratory results from PubChem BioAssay (EPA / NIEHS).
# Records with an inconclusive call do not appear. Activity calls are given as the source filed them. Rule for the calls, unless noted: active = hit-call score of the fitted dose curve at least 0.9, where 1 is the maximum; inactive = score below 0.9.
# How the values were obtained:
# [1] = biological target: CCAAT/enhancer-binding protein beta (Homo sapiens) (UniProt P17676); test: ATG_C_EBP_CIS: Attagene CIS-FACTORIAL HepG2 Assay for human CCAAT/Enhancer Binding Protein (C/EBP) beta (AID 2282927); conditions: HepG2 Attagene cis-factorial transcription factor reporter; actives raise or lower the signal
# Chain of CCAAT/enhancer-binding protein beta (Homo sapiens) (P17676 whole entry, looked up): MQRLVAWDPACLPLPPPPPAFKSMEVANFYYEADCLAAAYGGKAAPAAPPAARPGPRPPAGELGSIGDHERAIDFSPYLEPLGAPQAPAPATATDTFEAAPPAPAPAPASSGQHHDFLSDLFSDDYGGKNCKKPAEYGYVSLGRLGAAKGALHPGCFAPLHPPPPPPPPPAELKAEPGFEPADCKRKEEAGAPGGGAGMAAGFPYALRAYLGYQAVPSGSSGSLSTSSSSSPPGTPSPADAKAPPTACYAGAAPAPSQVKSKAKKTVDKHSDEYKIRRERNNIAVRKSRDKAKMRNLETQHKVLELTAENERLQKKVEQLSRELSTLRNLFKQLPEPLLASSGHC
# How it was run: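 Changes in reporter mRNA, rather than exogenous chimeric receptor activity, reflect native C/EBP signalling in transfected HepG2 cells dosed for 24 h; transcripts are detected by RT-PCR and capillary electrophoresis.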
# [2] = ATG_GATA_CIS: Attagene CIS-FACTORIAL HepG2 Assay for human GATA Binding Protein (AID 2282944); conditions: HepG2 GATA cis-element reporter, Attagene multiplex mRNA; actives raise or lower the signal
# How it was run: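 Transient MRTU transfection, HepG2, 24 h compound exposure. Total RNA → oligo(dT) RT → PCR → 6-FAM primer extension → HpaI cut → CE. Bidirectional fit vs DMSO.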
# [3] = biological target: Hypoxia-inducible factor 1-alpha (Homo sapiens) (UniProt Q16665); test: ATG_HIF1a_CIS: Attagene CIS-FACTORIAL HepG2 Assay for human Hypoxia Inducible Factor 1 (HIF1A) (AID 2282951); conditions: HepG2 Attagene cis-factorial HIF1a reporter transcription; actives raise or lower the signal
# Chain of Hypoxia-inducible factor 1-alpha (Homo sapiens) (Q16665 whole entry, looked up): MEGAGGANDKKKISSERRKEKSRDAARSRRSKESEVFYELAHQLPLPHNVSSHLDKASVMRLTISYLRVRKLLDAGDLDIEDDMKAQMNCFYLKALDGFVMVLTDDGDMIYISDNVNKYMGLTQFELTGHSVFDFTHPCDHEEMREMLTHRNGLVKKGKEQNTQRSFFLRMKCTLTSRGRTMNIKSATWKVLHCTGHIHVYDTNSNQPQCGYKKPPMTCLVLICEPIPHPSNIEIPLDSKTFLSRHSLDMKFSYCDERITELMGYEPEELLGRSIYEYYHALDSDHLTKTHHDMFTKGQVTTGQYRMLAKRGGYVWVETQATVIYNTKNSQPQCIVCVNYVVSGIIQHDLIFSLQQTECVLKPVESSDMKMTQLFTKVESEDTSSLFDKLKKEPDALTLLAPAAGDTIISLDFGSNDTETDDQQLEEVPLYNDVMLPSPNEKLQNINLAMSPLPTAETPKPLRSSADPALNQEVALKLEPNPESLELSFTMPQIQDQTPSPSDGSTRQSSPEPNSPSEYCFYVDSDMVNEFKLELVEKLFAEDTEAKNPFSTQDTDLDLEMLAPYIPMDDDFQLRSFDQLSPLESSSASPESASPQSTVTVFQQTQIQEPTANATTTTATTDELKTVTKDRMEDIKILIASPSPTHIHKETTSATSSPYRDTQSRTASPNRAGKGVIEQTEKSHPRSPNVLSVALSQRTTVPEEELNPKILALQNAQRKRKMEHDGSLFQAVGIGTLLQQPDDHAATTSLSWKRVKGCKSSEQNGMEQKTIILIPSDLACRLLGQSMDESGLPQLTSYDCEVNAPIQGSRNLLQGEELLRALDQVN
# How it was run: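 Cis-element reporter constructs were transiently transfected into HepG2 cells, which were treated for 24 h; reporter RNA was reverse-transcribed, amplified, labelled and resolved by capillary electrophoresis.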
# [4] = biological target: Hepatocyte nuclear factor 6 (Homo sapiens) (UniProt Q9UBC0); test: ATG_HNF6_CIS: Attagene CIS-FACTORIAL HepG2 Assay for human Hepatocyte Nuclear Factor 6 (HNF6) (AID 2282952); conditions: HepG2 Attagene cis-factorial HNF6 reporter transcription; actives raise or lower the signal
# Chain of Hepatocyte nuclear factor 6 (Homo sapiens) (Q9UBC0 whole entry, looked up, the tested form may be a part): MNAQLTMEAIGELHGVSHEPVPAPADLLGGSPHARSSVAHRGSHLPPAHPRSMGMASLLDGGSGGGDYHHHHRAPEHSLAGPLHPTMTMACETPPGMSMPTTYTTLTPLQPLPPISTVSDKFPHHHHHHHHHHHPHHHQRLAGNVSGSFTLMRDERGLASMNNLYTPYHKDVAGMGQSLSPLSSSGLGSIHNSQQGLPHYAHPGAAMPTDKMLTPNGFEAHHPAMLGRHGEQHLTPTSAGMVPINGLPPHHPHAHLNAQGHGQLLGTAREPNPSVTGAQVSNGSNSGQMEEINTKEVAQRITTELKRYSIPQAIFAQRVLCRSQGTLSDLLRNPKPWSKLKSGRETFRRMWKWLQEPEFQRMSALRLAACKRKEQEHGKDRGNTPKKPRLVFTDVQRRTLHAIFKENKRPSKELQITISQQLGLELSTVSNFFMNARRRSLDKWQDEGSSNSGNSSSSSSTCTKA
# How it was run: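 Readout: fluorescent reporter-transcript fragments resolved by capillary electrophoresis after RT-PCR, reflecting endogenous factor activity in transfected HepG2. Exposure 24 h. Gain or loss of signal fitted bidirectionally against DMSO.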
# [5] = biological target: Heat shock factor protein 1 (Homo sapiens) (UniProt Q00613); test: ATG_HSE_CIS: Attagene CIS-FACTORIAL HepG2 Assay for human Heat Shock Transcription Factor 1 (HSE) (AID 2282953); conditions: HepG2 HSE cis-reporter, Attagene RNA transcription; actives raise or lower the signal
# Chain of Heat shock factor protein 1 (Homo sapiens) (Q00613 whole entry, looked up): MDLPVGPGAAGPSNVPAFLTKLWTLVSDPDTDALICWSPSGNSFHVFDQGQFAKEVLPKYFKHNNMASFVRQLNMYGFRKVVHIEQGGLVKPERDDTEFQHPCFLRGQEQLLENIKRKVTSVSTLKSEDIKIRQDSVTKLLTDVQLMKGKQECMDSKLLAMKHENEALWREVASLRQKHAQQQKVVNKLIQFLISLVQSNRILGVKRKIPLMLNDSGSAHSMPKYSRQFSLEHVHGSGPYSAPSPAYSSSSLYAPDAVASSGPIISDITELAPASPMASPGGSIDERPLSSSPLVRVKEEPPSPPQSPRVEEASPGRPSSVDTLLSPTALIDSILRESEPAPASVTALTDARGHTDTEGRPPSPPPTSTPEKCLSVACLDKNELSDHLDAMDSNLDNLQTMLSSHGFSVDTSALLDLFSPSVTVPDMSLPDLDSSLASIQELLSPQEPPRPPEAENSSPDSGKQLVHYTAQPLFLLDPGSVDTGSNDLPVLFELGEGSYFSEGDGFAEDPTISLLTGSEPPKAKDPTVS
# How it was run: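 HepG2, transient MRTU transfection, cis-promoter reporters (endogenous TF activity). 24 h compound. RNA → oligo(dT) RT → PCR → 6-FAM primer extension → HpaI cut → CE. Bidirectional fit vs DMSO.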
# [6] = ATG_PXRE_CIS: Attagene CIS-FACTORIAL HepG2 Assay for human Pregnane X Receptor Element (PXRE) (AID 2282957); conditions: HepG2 Attagene CIS-FACTORIAL PXRE reporter, mRNA; actives raise or lower the signal
# How it was run: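 Read-out: fluorescence of reporter-specific RT-PCR products resolved by capillary electrophoresis, fitted bidirectionally relative to DMSO. Human HepG2 liver cells carried transfected cis-promoter reporter units and were exposed to chemicals for 24 h.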
# [7] = ATG_Sox_CIS: Attagene CIS-FACTORIAL HepG2 Assay for human SRY-box transcription factor (SOX) (AID 2282960); conditions: HepG2 Attagene cis-factorial SOX reporter, mRNA; actives raise or lower the signal
# How it was run: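 Fluorescence-labelled cDNA fragments from reporter transcripts, sized by CE, give the signal. Cells: HepG2, transiently transfected with cis-regulated reporter units. Exposure 24 h; DMSO negative control; bidirectional curve fitting.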
# [8] = biological target: Transcription factor Sp1 (Homo sapiens) (UniProt P08047); test: ATG_Sp1_CIS: Attagene CIS-FACTORIAL HepG2 Assay for human Specificity Protein 1 (Sp1) (AID 2282961); conditions: HepG2 Sp1 cis-reporter transcription, actives raise or lower the signal
# How it was run: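 Chemicals are dosed onto HepG2 cells transfected with multiple cis-promoter reporter constructs, and after 24 h reporter RNA is reverse-transcribed, PCR-amplified and resolved by capillary electrophoresis for fluorescence quantitation; activity is scored up or down against DMSO.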
# [9] = biological target: Signal transducer and activator of transcription 3 (Homo sapiens) (UniProt P40763); test: ATG_STAT3_CIS: Attagene CIS-FACTORIAL HepG2 Assay for human Signal Transducer and Activator of Transcription 3 (STAT3) (AID 2282963); conditions: HepG2, Attagene cis-factorial STAT3 reporter transcription; actives raise or lower the signal
# Chain of Signal transducer and activator of transcription 3 (Homo sapiens) (P40763 whole entry, looked up): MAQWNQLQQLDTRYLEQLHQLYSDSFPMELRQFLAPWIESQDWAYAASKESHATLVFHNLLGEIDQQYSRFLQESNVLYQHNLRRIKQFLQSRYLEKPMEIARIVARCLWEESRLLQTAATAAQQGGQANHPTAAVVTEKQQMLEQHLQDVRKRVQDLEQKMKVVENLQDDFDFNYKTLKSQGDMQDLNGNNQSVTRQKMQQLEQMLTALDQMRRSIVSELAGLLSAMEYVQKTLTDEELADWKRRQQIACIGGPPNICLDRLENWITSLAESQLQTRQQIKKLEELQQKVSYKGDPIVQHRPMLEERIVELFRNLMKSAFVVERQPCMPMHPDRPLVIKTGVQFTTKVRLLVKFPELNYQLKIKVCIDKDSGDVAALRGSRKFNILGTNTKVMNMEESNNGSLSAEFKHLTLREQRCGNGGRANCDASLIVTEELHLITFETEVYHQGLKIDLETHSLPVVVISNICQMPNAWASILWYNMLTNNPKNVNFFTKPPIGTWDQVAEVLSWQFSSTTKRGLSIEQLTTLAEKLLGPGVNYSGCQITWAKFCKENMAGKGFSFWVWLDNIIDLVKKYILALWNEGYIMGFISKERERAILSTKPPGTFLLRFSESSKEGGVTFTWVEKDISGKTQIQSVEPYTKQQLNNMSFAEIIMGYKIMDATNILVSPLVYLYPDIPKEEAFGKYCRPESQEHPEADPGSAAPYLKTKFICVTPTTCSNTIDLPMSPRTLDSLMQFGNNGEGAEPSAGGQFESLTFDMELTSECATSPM
# How it was run: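 Cis-factorial format: endogenous transcription factors in HepG2 drive transfected reporter units. After 24 h treatment, reporter RNA was reverse-transcribed, amplified, FAM-labelled and HpaI-digested before CE analysis; activity scored in both directions against DMSO.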
# [10] = ATG_TAL_CIS: Attagene CIS-FACTORIAL HepG2 Assay for human TAL Basal Promoter (AID 2282966); conditions: HepG2 Attagene cis-factorial TAL promoter reporter; actives raise or lower the signal;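 note: background control endpoint measuring basal TAL promoter reporter mRNA not a specific factor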
# How it was run: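 HepG2, transient MRTU transfection, 24 h compound exposure; RNA → oligo(dT) RT → PCR → 6-FAM primer extension → HpaI digest → CE fluorescence. Bidirectional curve fit vs DMSO. Background-control readout.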
# [11] = biological target: X-box-binding protein 1 (Homo sapiens) (UniProt P17861); test: ATG_Xbp1_CIS: Attagene CIS-FACTORIAL HepG2 Assay for human X-box Binding Protein 1 (XBP1) (AID 2282972); conditions: HepG2 XBP1 cis-element reporter, Attagene multiplex; actives raise or lower the signal
# How it was run: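 Reporter transcripts were quantified by RT-PCR with fluorescent primer extension and capillary electrophoresis after 24 h chemical exposure. Cells: transiently transfected HepG2 carrying cis-regulated reporter constructs; data fitted bidirectionally relative to DMSO.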
# [12] = ATG_M_06_TRANS: Attagene TRANS-FACTORIAL HepG2 Assay for M06 Transcription Factor (Internal Marker) (AID 2282983; active = hit-call score of the fitted dose curve at least 0.9, where 1 is the maximum); conditions: HepG2 Attagene TRANS M06 internal marker reporter
# How it was run: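 Read-out: fluorescent reporter cDNA fragments resolved by capillary electrophoresis after RT-PCR and HpaI cut. Source cells were HepG2 carrying transfected multi-reporter GAL4 constructs, dosed 24 h. Increase over DMSO control analysed.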
# [13] = biological target: Transcriptional activator Myb (Homo sapiens) (UniProt P10242); test: ATG_Myb_CIS: Attagene CIS-FACTORIAL HepG2 Assay for human Myeloblastosis (Myb) Proto-Oncogene Transcription Factor (AID 2282986); conditions: HepG2 Attagene CIS-FACTORIAL Myb reporter transcription; actives raise or lower the signal
# Chain of Transcriptional activator Myb (Homo sapiens) (P10242 whole entry, looked up): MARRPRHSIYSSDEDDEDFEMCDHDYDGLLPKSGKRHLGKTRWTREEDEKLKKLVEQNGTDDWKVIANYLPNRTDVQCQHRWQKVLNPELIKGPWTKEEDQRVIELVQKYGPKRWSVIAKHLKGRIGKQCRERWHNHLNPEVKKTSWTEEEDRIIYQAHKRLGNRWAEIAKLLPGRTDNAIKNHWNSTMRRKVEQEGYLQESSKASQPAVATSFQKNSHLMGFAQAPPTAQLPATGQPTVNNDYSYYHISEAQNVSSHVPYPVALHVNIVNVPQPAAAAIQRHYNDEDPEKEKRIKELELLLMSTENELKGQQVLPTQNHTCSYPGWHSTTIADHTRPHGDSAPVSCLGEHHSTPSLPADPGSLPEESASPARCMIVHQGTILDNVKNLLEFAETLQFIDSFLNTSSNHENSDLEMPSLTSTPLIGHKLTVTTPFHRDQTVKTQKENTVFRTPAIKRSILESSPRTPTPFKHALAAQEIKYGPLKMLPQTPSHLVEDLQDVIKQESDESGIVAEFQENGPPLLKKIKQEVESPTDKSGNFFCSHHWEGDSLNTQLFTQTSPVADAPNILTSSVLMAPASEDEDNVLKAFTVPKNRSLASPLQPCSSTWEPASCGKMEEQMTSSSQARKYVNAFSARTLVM
# How it was run: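 Using HepG2 liver cells bearing transiently transfected cis-promoter reporter constructs, the assay measures induction or loss of reporter mRNA after 24 hours of dosing. Detection used fluorescently labeled RT-PCR products separated by capillary electrophoresis.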
# [14] = ATG_NFI_CIS: Attagene CIS-FACTORIAL HepG2 Assay for human Nuclear Factor I (NFI) (AID 2282989); conditions: HepG2 cis-regulatory reporter, NFI response element transcription; actives raise or lower the signal
# How it was run: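 Transient MRTU transfection of HepG2 → 24 h chemical dosing → total RNA, oligo(dT) RT → PCR, 6-FAM primer extension, HpaI cut → capillary electrophoresis. Endpoint fitted bidirectionally relative to DMSO.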
# [15] = ATG_NRF2_ARE_CIS: Attagene CIS-FACTORIAL HepG2 Assay for human Nuclear Factor Erythroid 2 Related Factor 2 (NFR2) response to Antioxidant Response Elements (ARE) (AID 2282992); conditions: HepG2 Attagene ARE/NRF2 reporter, transcription factor activity; actives raise or lower the signal
# How it was run: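 Endogenous transcription factor activity read out as reporter transcript levels (RT-PCR plus capillary electrophoresis, fluorescence) in transiently transfected HepG2 cells. Measured at 24 h after dosing; gain or loss of signal fitted versus DMSO.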
# [16] = biological target: Cellular tumor antigen p53 (Homo sapiens) (UniProt P04637); test: ATG_p53_CIS: Attagene CIS-FACTORIAL HepG2 Assay for human p53 Transcription Factor (AID 2282994); conditions: HepG2 p53 cis-element reporter, Attagene mRNA; actives raise or lower the signal
# Chain of Cellular tumor antigen p53 (Homo sapiens) (P04637 whole entry, looked up): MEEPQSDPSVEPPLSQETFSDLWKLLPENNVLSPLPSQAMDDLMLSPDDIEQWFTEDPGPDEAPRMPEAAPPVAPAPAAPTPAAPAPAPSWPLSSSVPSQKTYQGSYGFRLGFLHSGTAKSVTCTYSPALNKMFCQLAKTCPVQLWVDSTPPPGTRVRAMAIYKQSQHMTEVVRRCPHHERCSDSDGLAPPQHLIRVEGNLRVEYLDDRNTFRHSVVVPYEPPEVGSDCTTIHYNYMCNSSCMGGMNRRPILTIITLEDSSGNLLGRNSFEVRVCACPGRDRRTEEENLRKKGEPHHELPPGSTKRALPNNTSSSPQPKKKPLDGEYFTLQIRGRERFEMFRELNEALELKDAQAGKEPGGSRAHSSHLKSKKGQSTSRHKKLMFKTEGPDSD
# How it was run: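 Endogenous p53 activity read in transiently transfected HepG2 from a cis-element-driven reporter transcript after 24 h exposure. RNA reverse-transcribed, PCR-amplified, fluorescently labelled and sized by capillary electrophoresis; gain or loss fitted against DMSO baseline.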
# [17] = biological target: Cellular tumor antigen p53 (Homo sapiens) (UniProt P04637); test: TOX21_p53_BLA_p2_ratio: Tox21 HCT-116 p53 Agonism Beta-lactamase Assay, Ratio, Phase 2 (AID 2283592; active = hit-call score of the fitted dose curve at least 0.9, where 1 is the maximum)
# How it was run: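 Readout: blue/green (460/530 nm) FRET emission ratio after 2 h CCF4-AM loading at room temperature, excitation 405 nm. HCT116 p53 bla cells, 16 h compound exposure at 37C, 5% CO2; agonist direction fitted against DMSO baseline.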
# [18] = biological target: Transcription factor E2F1 (Homo sapiens) (UniProt Q01094); test: ATG_E2F_CIS: Attagene CIS-FACTORIAL HepG2 Assay for human E2F Transcription Factor 1 (AID 2282935); conditions: HepG2 Attagene cis-reporter, E2F reporter RNA transcripts; actives raise or lower the signal
# Chain of Transcription factor E2F1 (Homo sapiens) (Q01094 whole entry, looked up): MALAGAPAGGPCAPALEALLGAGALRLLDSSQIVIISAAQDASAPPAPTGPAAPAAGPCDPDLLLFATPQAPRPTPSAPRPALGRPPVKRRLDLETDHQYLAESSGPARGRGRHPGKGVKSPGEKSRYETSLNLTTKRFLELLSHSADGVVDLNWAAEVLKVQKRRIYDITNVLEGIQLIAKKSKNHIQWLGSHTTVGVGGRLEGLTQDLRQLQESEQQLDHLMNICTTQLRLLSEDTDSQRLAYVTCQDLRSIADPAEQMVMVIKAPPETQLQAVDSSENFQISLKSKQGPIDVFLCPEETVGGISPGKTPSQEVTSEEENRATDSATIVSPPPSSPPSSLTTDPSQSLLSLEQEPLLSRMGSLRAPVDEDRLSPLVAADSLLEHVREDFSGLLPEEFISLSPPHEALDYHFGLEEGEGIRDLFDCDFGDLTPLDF
# How it was run: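 Fluorescent RT-PCR products, digested with HpaI for 2 h at 37 C, are separated by capillary electrophoresis. Source RNA comes from transfected HepG2 cultures treated for 24 h.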
# [19] = ATG_VDRE_CIS: Attagene CIS-FACTORIAL HepG2 Assay for human Vitamin D Receptor Element (VDRE) (AID 2282968); conditions: HepG2 VDRE cis-reporter transcription, actives raise or lower the signal
# How it was run: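 Measures endogenous factor activity through cis-element-driven reporter transcripts in transiently transfected HepG2. Cells are treated 24 h; reporter mRNA is quantified by RT-PCR and capillary electrophoresis; fitting is bidirectional.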
# [20] = biological target: Myc proto-oncogene protein (Homo sapiens) (UniProt P01106); test: ATG_Myc_CIS: Attagene CIS-FACTORIAL HepG2 Assay for human Myelocytomatosis (Myc) Proto-Oncogene Transcription Factor (AID 2282990); conditions: HepG2, Attagene cis-reporter transcription factor activity; actives raise or lower the signal
# Chain of Myc proto-oncogene protein (Homo sapiens) (P01106 whole entry, looked up): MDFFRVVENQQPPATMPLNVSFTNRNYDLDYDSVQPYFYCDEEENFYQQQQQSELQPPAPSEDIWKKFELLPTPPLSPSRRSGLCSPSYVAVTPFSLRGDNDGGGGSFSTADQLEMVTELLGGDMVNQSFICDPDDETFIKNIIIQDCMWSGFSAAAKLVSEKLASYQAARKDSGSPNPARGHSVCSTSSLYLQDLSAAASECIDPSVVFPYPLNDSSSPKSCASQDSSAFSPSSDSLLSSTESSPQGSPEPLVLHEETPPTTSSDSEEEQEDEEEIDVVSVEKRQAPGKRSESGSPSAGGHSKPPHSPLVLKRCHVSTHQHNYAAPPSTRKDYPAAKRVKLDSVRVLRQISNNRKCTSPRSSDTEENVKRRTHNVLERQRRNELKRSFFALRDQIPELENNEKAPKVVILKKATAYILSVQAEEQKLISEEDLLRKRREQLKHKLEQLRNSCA
# How it was run: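 Cells of the HepG2 human liver line bear multiple cis-driven reporter transcription units. Reporter mRNA after 24 h exposure is reverse-transcribed, amplified, labelled and resolved by capillary electrophoresis, with gain- or loss-of-signal fitting relative to DMSO.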
smiles,measurement,setting,value
C=CC(C)(CCC=C(C)C)OC(=O)c1ccccc1 (stereo unspecified),outcome,[1],inactive
same,outcome,[2],inactive
same,outcome,[3],inactive
same,outcome,[4],inactive
same,outcome,[5],inactive
same,AC50,[6],6.33 µM (active)
same,outcome,[7],inactive
same,outcome,[8],inactive
same,outcome,[9],inactive
same,outcome,[10],inactive
same,outcome,[11],inactive
same,outcome,[12],inactive
same,outcome,[13],inactive
same,outcome,[14],inactive
same,AC50,[15],98 µM (active)
same,outcome,[16],inactive
same,outcome,[17],inactive
CCc1cc(C(N)=S)ccn1,outcome,[1],inactive
same,outcome,[18],inactive
same,outcome,[2],inactive
same,outcome,[4],inactive
same,outcome,[5],inactive
same,AC50,[6],157 µM (active)
same,outcome,[7],inactive
same,outcome,[9],inactive
same,outcome,[10],inactive
same,outcome,[19],inactive
same,outcome,[12],inactive
same,outcome,[13],inactive
same,outcome,[14],inactive
same,outcome,[20],inactive
same,outcome,[15],inactive
same,outcome,[16],inactive
same,outcome,[17],inactive
O=C(c1ccccc1)c1ccccc1O,outcome,[1],inactive
same,outcome,[18],inactive
same,outcome,[2],inactive
same,outcome,[3],inactive
same,AC50,[4],148 µM (active)
same,outcome,[5],inactive
same,AC50,[6],26.7 µM (active)
same,outcome,[7],inactive
same,AC50,[9],154 µM (active)
same,outcome,[10],inactive
same,outcome,[19],inactive
same,outcome,[11],inactive
same,outcome,[12],inactive
same,outcome,[13],inactive
same,AC50,[14],156 µM (active)
same,AC50,[20],135 µM (active)
same,outcome,[15],inactive
CC/C=C\CC/C=C/C(OCC)OCC,outcome,[1],inactive
same,outcome,[18],inactive
same,outcome,[3],inactive
same,outcome,[4],inactive
same,AC50,[5],156 µM (active)
same,AC50,[6],4.02 µM (active)
same,AC50,[7],147 µM (active)
same,outcome,[9],inactive
same,outcome,[10],inactive
same,outcome,[11],inactive
same,outcome,[12],inactive
same,outcome,[14],inactive
same,outcome,[20],inactive
same,AC50,[15],26.2 µM (active)
same,AC50,[16],187 µM (active)
CCOC(=O)CC(=O)OCC,outcome,[1],inactive
same,outcome,[18],inactive
same,outcome,[3],inactive
same,outcome,[4],inactive
same,outcome,[5],inactive
same,outcome,[7],inactive
same,outcome,[8],inactive
same,outcome,[9],inactive
same,outcome,[10],inactive
same,outcome,[19],inactive
same,outcome,[11],inactive
same,outcome,[13],inactive
same,outcome,[14],inactive
same,outcome,[15],inactive
same,outcome,[16],inactive
same,outcome,[17],inactive
C=CCOC(=O)C(=C)C,outcome,[1],inactive
same,outcome,[18],inactive
same,outcome,[3],inactive
same,outcome,[4],inactive
same,outcome,[5],inactive
same,outcome,[6],inactive
same,outcome,[7],inactive
same,outcome,[19],inactive
same,outcome,[12],inactive
same,outcome,[14],inactive
same,outcome,[20],inactive
same,outcome,[15],inactive
same,outcome,[16],inactive
same,outcome,[17],inactive
C/C=C(\C)C(=O)OCC/C=C\CC,outcome,[1],inactive
same,outcome,[18],inactive
same,outcome,[2],inactive
same,outcome,[3],inactive
same,outcome,[4],inactive
same,outcome,[5],inactive
same,outcome,[6],inactive
same,outcome,[7],inactive
same,outcome,[8],inactive
same,outcome,[10],inactive
same,outcome,[19],inactive
same,outcome,[11],inactive
same,outcome,[13],inactive
same,outcome,[14],inactive
same,outcome,[20],inactive
same,outcome,[15],inactive
same,outcome,[16],inactive
same,outcome,[17],inactive
NC(N)=Nc1nc(CSCCC(N)=NS(N)(=O)=O)cs1,outcome,[1],inactive
same,outcome,[18],inactive
same,outcome,[4],inactive
same,outcome,[5],inactive
same,outcome,[6],inactive
same,outcome,[7],inactive
same,outcome,[8],inactive
same,outcome,[9],inactive
same,outcome,[10],inactive
same,outcome,[19],inactive
same,outcome,[11],inactive
same,outcome,[12],inactive
same,outcome,[13],inactive
same,outcome,[14],inactive
same,outcome,[15],inactive
same,outcome,[16],inactive
same,outcome,[17],inactive
